Out of some 5,500 compounds screened, about 2,000 (36%) were called active. Another 18% or so got no clear call; they are omitted. Cut-off read from the data, not from the text of the source: active = normalized growth mostly below about 0.91 (no sharp cut-off); inconclusive = no clear call, values can overlap the other calls; inactive = mostly above about 0.92. Some of the results follow.
Assay: chemical genetic growth profiling, strain panel (AID 1159580);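 note: tested at 20 µM; growth read once vehicle control cultures reached saturation at 30 °C; 1 = growth at the plate median or of vehicle wells; lower values mean less growth of the strain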
Conditions: S. cerevisiae deletion strains, growth OD
[1] = locus YHR030C, strain SLT2, stronger effect = lower value
[2] = locus YHR079C, strain IRE1, stronger effect = lower value
[3] = locus YJL095W, strain BCK1, stronger effect = lower value
[4] = locus YJR066W, strain TOR1, stronger effect = lower value
[5] = locus YLR113W, strain HOG1, stronger effect = lower value
[6] = locus YNL183C, strain NPR1, stronger effect = lower value
[7] = locus YOR231W, strain MKK1, stronger effect = lower value
[8] = locus YPL256C, strain CLN2, stronger effect = lower value
[9] = locus YAL040C, strain CLN3, stronger effect = lower value
[10] = locus YCL061C, strain MRC1 (second series), stronger effect = lower value
[11] = locus YDR150W, strain NUM1, stronger effect = lower value
[12] = locus YDR363W, strain ESC2, stronger effect = lower value
[13] = locus YER002W, strain NOP16, stronger effect = lower value
[14] = locus YMR263W, strain SAP30, stronger effect = lower value
[15] = locus YMR307W, strain GAS1, stronger effect = lower value
[16] = locus YNL128W, strain TEP1, stronger effect = lower value
[17] = locus YNL153C, strain GIM3, stronger effect = lower value
[18] = locus YNL175C, strain NOP13, stronger effect = lower value
[19] = locus YNL197C, strain WHI3, stronger effect = lower value
[20] = locus YNL224C, strain SQS1, stronger effect = lower value
[21] = locus YOR083W, strain WHI5 (second series), stronger effect = lower value
[22] = locus YJR075W, strain HOC1, stronger effect = lower value
[23] = locus YPL055C, strain LGE1, stronger effect = lower value
[24] = locus YPL241C, strain CIN2, stronger effect = lower value
[25] = locus YNL322C, strain KRE1, stronger effect = lower value

Measured: normalized growth

C[N+]12CC[C@@]34c5ccccc5N5C(=O)CC6OCC=C(C1)[C@H](CC32)[C@@H]6C54 (stereo partly specified)
inactive: [1] 1.02 | [2] 1 | [3] 0.99 | [4] 0.942 | [5] 0.995 | [6] 0.933 | [7] 0.998 | [8] 0.986

N[C@@H](Cn1cc(I)c(=O)[nH]c1=O)C(=O)O
inactive: [9] 0.979 | [10] 0.992 | [11] 0.988 | [12] 1.01 | [13] 0.979 | [14] 1 | [15] 0.992 | [16] 0.977 | [17] 1.03 | [18] 0.993 | [19] 1 | [20] 0.99 | [21] 0.998

CCCn1c(=O)[nH]c(=O)c2[nH]cnc21
inactive: [9] 1.05 | [10] 1.01 | [12] 1.02 | [13] 0.999 | locus YGR229C, strain SMI1, stronger effect = lower value 1 | [22] 1 | [18] 1.01 | [19] 1.01 | [20] 1 | [21] 1 | [23] 1.02 | [24] 1.01

O=c1[nH]c(=O)n([C@H]2C[C@H](O)[C@@H](CO)O2)cc1/C=C/Br
inactive: locus YAL013W, strain DEP1, stronger effect = lower value 1.02 | [9] 0.98 | [10] 1 | [11] 0.994 | [12] 1.03 | [13] 0.977 | [14] 0.998 | [15] 1.01 | [16] 0.944 | [17] 0.999 | [18] 0.964 | [19] 0.936 | [20] 0.994 | [25] 0.999 | [21] 0.999 | [23] 0.998 | [24] 0.99

CCCCOc1cc(CC2CNC(=O)N2)ccc1OC (stereo unspecified)
inactive: locus YAL021C, strain ccr4, stronger effect = lower value 0.939 | locus YAL026C, strain drs2, stronger effect = lower value 1 | locus YAL030W, strain snc1, stronger effect = lower value 1.01 | [9] 1.08 | locus YBL061C, strain skt5, stronger effect = lower value 0.998 | locus YBR009C, strain hhf1, stronger effect = lower value 1.06 | locus YBR023C, strain chs3, stronger effect = lower value 0.992 | locus YBR171W, strain sec66, stronger effect = lower value 0.984 | locus YBR231C, strain swc5, stronger effect = lower value 1.01 | locus YBR279W, strain paf1, stronger effect = lower value 0.999 | locus YCL011C, strain gbp2, stronger effect = lower value 0.984 | locus YCL016C, strain dcc1, stronger effect = lower value 1 | [10] 1 | locus YCL061C, strain MRC1, stronger effect = lower value 0.985 | locus YCL069W, strain vba3, stronger effect = lower value 0.994 | locus YCR088W, strain abp1, stronger effect = lower value 0.987 | locus YDL005C, strain med2, stronger effect = lower value 0.986 | locus YDL040C, strain nat1, stronger effect = lower value 0.999 | locus YDR001C, strain nth1, stronger effect = lower value 0.988 | locus YDR069C, strain doa4, stronger effect = lower value 1.01 | locus YDR137W, strain rgp1, stronger effect = lower value 0.971 | [11] 1.01 | locus YDR159W, strain sac3, stronger effect = lower value 1.07 | locus YDR195W, strain ref2 0.992 | locus YDR297W, strain sur2, stronger effect = lower value 0.993 | locus YDR334W, strain swr1, stronger effect = lower value 0.968 | locus YDR335W, strain msn5, stronger effect = lower value 0.98 | locus YDR392W, strain spt3, stronger effect = lower value 0.975 | locus YEL003W, strain gim4, stronger effect = lower value 0.998 | locus YEL037C, strain rad23, stronger effect = lower value 0.994 | locus YEL061C, strain CIN8 (second series), stronger effect = lower value 0.981 | [13] 1.01 | locus YER015W, strain faa2, stronger effect = lower value 0.994 | locus YER016W, strain bim1, stronger effect = lower value 1.01 | locus YER111C, strain swi4, stronger effect = lower value 1.01 | locus YER155C, strain BEM2 (second series), stronger effect = lower value 1.04 | locus YFR010W, strain ubp6, stronger effect = lower value 0.994 | locus YGL167C, strain pmr1, stronger effect = lower value 1 | locus YGL173C, strain kem1, stronger effect = lower value 0.991 | locus YGL227W, strain vid30, stronger effect = lower value 1 | locus YGL240W, strain doc1, stronger effect = lower value 1.04 | locus YGL253W, strain hxk2, stronger effect = lower value 0.999 | locus YHR013C, strain ard1, stronger effect = lower value 0.979 | locus YHR027C, strain rpn1, stronger effect = lower value 0.992 | [1] 0.97 | [2] 0.973 | locus YHR142W, strain chs7, stronger effect = lower value 0.914 | locus YJL092W, strain hpr5, stronger effect = lower value 0.967 | locus YJL095W, strain BCK1 (second series), stronger effect = lower value 0.989 | [3] 0.978 | locus YJL115W, strain asf1, stronger effect = lower value 0.99 | locus YJL129C, strain trk1, stronger effect = lower value 0.965 | locus YJL154C, strain vps35, stronger effect = lower value 0.993 | locus YJL164C, strain tpk1, stronger effect = lower value 0.972 | locus YJL166W, strain qcr8, stronger effect = lower value 0.996 | locus YJL187C, strain SWE1, stronger effect = lower value 0.998 | [4] 0.935 | [22] 1.01 | locus YKL160W, strain elf1, stronger effect = lower value 0.954 | locus YKR026C, strain gcn3, stronger effect = lower value 0.981 | locus YKR091W, strain srl3, stronger effect = lower value 0.989 | locus YLL001W, strain dnm1, stronger effect = lower value 0.988 | locus YLL026W, stronger effect = lower value 0.998 | locus YLL041C, strain sdh2, stronger effect = lower value 0.984 | locus YLR027C, strain aat2, stronger effect = lower value 0.982 | [5] 0.978 | locus YLR221C, strain rsa3, stronger effect = lower value 0.971 | locus YLR258W, strain gsy2, stronger effect = lower value 1.02 | locus YLR262C, strain YPT6 (second series), stronger effect = lower value 1 | locus YLR320W, strain mms22, stronger effect = lower value 1.02 | locus YLR342W, strain FKS1, stronger effect = lower value 1 | locus YLR357W, strain rsc2, stronger effect = lower value 1.02 | locus YLR370C, strain arc18, stronger effect = lower value 0.978 | locus YLR384C, strain iki3, stronger effect = lower value 0.993 | locus YML120C, strain ndi1, stronger effect = lower value 0.968 | locus YMR058W, strain fet3, stronger effect = lower value 0.978 | locus YMR125W, strain sto1, stronger effect = lower value 1.02 | locus YMR129W, stronger effect = lower value 0.992 | locus YMR205C, strain PFK2, stronger effect = lower value 1.06 | locus YMR231W, strain pep5, stronger effect = lower value 1 | locus YNL071W, strain lat1, stronger effect = lower value 0.987 | [16] 1.01 | [18] 1.02 | [6] 0.956 | [19] 1.03 | locus YNL209W, strain ssb2, stronger effect = lower value 1 | [20] 1.01 | locus YNL248C, strain rpa49, stronger effect = lower value 0.93 | locus YNL322C, strain KRE1 (second series), stronger effect = lower value 0.987 | [25] 1.02 | locus YNR049C, strain mso1, stronger effect = lower value 0.992 | locus YOR001W, strain rrp6, stronger effect = lower value 0.951 | locus YOR070C, strain gyp1, stronger effect = lower value 1.01 | locus YOR080W, strain dia2, stronger effect = lower value 0.99 | [21] 1 | locus YOR083W, strain WHI5, stronger effect = lower value 0.944 | locus YOR106W, strain vam3, stronger effect = lower value 0.958 | [7] 0.976 | locus YOR265W, strain rbl2, stronger effect = lower value 0.998 | locus YOR270C, strain vph1, stronger effect = lower value 0.94 | locus YOR290C, strain snf2, stronger effect = lower value 0.987 | locus YPL051W, strain arl3, stronger effect = lower value 0.963 | locus YPL078C, strain atp4, stronger effect = lower value 0.921 | locus YPL106C, strain sse1, stronger effect = lower value 1.04 | locus YPL240C, strain hsp82, stronger effect = lower value 0.99 | [8] 0.948
